We go through 13 molecules from PubChem BioAssay.

Broadly, the inhibition is the change of the read-out against control, counted positive when it falls.

Each structure is given as a SMILES string. Active and inactive are the calls of the source.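 The calls were made as follows, unless noted: active = inhibition of the reporter signal at or above 50%; inactive = inhibition below 50%.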

Test [1] in a line: inhibitors of TNFa-induced NFkB p65 translocation, primary screen, imaging, HUVEC, MLSMR starter and 10KST1 sets (AID 438;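 active = inhibition above 20% together with a positive visual image hit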;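 also: compound added about 3h40 before a 20 min TNFalpha stimulation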;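 as to inhibition: signal is the nuclear over cytoplasmic p65 intensity ratio per well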). Conditions: HUVEC TNFa-induced p65 nuclear translocation; cell count: measured here: nuclei count (cytotoxicity indicator), at 2.08 µM; inhibition: at 2 µM, stronger effect = higher value, 0% TNFa-plus-vehicle, 100% no-TNFa wells.
The nature of test [2]: inhibitors of mutant huntingtin aggregation, primary screen, imaging, exon1htt(103Q)mCFP cells, high-content imaging (AID 483;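 active = visual image review flags a hit and inhibition of aggregation exceeds 20%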;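 also: compound exposure lasted 3 days before fixation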;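 as to nuclei count: percent of the per-plate median nuclei count of sample wells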). Conditions: exon1htt(103Q)mCFP cell line, aggregate imaging, at 2 µM; inhibition of aggregation: stronger effect = higher value; nuclei count: measured here: cell count, toxicity.
Test [3] in a line: inhibitors of E-selectin induction by TNFa, primary screen, imaging, HUVEC, immunofluorescence, MLSMR starter and 10KST1 sets (AID 487;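 active = visually confirmed hit in the image check and inhibition above 20%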;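 as to inhibition: signal is fraction of cell area covered by stained E-selectin grains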;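 as to nuclei count: 100% = median nuclei count of all wells on the same plate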). Conditions: HUVEC TNFalpha-induced E-selectin immunofluorescence imaging, at 2 µM; inhibition: stronger effect = higher value; nuclei count: measured here: cell number, toxicity.
Test [4] deals with Voltage-gated potassium channel subunit beta-2 (Rattus norvegicus) (UniProt P62483). As to the kind of experiment: KvBeta enzyme negative modulators, primary screen, biochemical, NADPH fluorescence (AID 622;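 active = fluorescence slope higher than the sample average by over 3 SD, cut at about -0.22 in these data, passing the limit was not always enough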;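 also: slope of raw intensity against log time taken from 70 to 1610 s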). Conditions: recombinant KvBeta, 4-cyanobenzaldehyde reduction, at 10 µM, stronger effect = higher value.
For test [5] the target is unchanged. As to the kind of experiment: KvBeta positive modulators, primary screen, biochemical, NADPH fluorescence (AID 623;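 active = NADPH fluorescence slope more negative than the mean of all samples by about 3 SD, 99.7% confidence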;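 also: fluorescence intensity change per second fitted from 20 to 320 s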). Conditions: Recombinant KvBeta, NADPH fluorescence decrease slope, 10 min; at 10 µM; stronger effect = lower value.
Test [6] concerns the target Alpha-2C adrenergic receptor (Homo sapiens) (UniProt P18825). Briefly: modulators of alpha2C/GIRK thallium flux, primary screen, cell-based, HEK293 alpha2C/GIRK1/2 (AID 624;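 active = fluorescence slope after compound addition differing from the mean of all screened samples at 99.7% confidence, in either direction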;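 also: slope of fluorescence ratio to pre-addition baseline per second over 15 to 24 s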). Conditions: thallium flux BTC fluorescence, at 10 µM, actives lie on both sides.
Test [7] can be described thus: inhibitors of Sendai virus-induced IRF3 signaling, primary screen, TLR/RLR signaling modifier project, cell-based, Sendai virus stimulus, luciferase, 10K MLSCN set (AID 602276;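 active = inhibition at or above 50% at 10 µM; inactive = inhibition below 50%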;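 also: firefly luciferase from ISG56 promoter only with Renilla not read in this screen; 0% = Sendai virus plus DMSO and 100% = medium plus DMSO without virus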). Conditions: HEK293 RL24 IRF3 luciferase reporter, at 10 µM, stronger effect = higher value. Background: In a reporter assay the amount or activity of a reporter protein is the signal.
A short description of test [8]: inhibitors of poly I:C-induced TLR3 signaling, primary screen, cell-based, poly I:C stimulus, luciferase, 10K MLSCN set (AID 602277). Conditions: HEK293-TLR3 RL24 IRF3 luciferase reporter, at 10 µM, stronger effect = higher value.

Alpha-2C adrenergic receptor (Homo sapiens), sequence (P18825 whole entry, looked up): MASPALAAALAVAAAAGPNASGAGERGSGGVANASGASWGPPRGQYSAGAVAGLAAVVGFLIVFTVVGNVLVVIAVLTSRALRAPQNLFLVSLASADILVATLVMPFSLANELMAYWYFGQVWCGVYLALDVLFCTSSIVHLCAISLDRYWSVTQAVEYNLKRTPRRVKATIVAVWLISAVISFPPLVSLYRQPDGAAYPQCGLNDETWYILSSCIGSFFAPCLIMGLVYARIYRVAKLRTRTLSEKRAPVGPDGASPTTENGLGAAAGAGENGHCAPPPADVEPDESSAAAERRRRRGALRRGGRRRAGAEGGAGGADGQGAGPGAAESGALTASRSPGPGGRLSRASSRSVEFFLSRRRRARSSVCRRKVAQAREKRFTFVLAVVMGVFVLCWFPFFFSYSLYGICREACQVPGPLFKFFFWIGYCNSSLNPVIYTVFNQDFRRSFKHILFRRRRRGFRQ
Voltage-gated potassium channel subunit beta-2 (Rattus norvegicus), sequence (P62483 whole entry, looked up): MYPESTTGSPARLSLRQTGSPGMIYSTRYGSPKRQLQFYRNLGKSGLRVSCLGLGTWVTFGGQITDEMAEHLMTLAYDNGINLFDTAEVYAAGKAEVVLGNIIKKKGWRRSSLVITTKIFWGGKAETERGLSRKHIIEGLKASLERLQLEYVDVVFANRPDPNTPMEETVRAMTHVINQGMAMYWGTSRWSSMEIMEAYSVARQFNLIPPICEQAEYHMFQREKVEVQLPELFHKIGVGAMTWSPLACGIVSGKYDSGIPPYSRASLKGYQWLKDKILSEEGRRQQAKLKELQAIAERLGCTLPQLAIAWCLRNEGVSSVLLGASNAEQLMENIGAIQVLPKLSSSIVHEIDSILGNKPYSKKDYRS

On to `CCCc1cc(C(=O)Nc2ccccc2C(=O)OC)no1`, for which the cell count in test [1] came to 864. Further, the inhibition in test [1] was 5.5% (inactive); in test [3] it was -50.4% (inactive); in test [7], -14.6% (inactive); in test [8], -14.1% (inactive). Further, the inhibition of aggregation in test [2] is 4.8% (inactive). The nuclei count in test [2] came to 92.4%; in test [3] it was 111%. For the same molecule, the fluorescence slope in test [4] is -0.629 (inactive). Besides, the NADPH fluorescence slope in test [5] was -3.3e-06 (inactive). In addition, the slope in test [6] is 0.0059 (inactive).

Regarding `CCCOC(=O)C1[C@H]2C(=O)N(CCCOC)C[C@]23C=C[C@H]1O3` (stereo partly drawn), the cell count in test [1] was 706. The inhibition in test [1] was -12.9% (inactive); in test [3], -21.6% (inactive); in test [7], 11.7% (inactive); in test [8], 15.6% (inactive). The inhibition of aggregation in test [2] was -14.9% (inactive). Moreover, the nuclei count worked out at 112% in test [2] and 118% in test [3]. In addition, the fluorescence slope in test [4] was -0.605 (inactive). Further, the NADPH fluorescence slope in test [5] is 3.2e-05 (inactive). In addition, the slope in test [6] is 0.00864 (inactive).

`CCN(CC)CCOC(=O)c1cccc(OC)c1`: the cell count in test [1] was 249. Besides, the inhibition in test [1] was 4.3% (inactive); in test [3] it was 16.1% (inactive); in test [7], 6.23% (inactive); in test [8] it was 14.4% (inactive). In addition, the inhibition of aggregation in test [2] is -8.4% (inactive). Further, the nuclei count was 114% in test [2] and 98.7% in test [3]. In test [4], the fluorescence slope is -0.638 (inactive). Moreover, the NADPH fluorescence slope in test [5] was -2.4e-05 (inactive). Besides, in test [6], the slope was 0.00412 (inactive).

With `Clc1ccccc1OCCCCn1ccnc1`, the cell count in test [1] stood at 425. Further, the inhibition was -0.2% (inactive) in test [1], 14.5% (inactive) in test [3], -3.32% (inactive) in test [7] and 5.03% (inactive) in test [8]. Further, in test [2], the inhibition of aggregation was -10.9% (inactive). The nuclei count in test [2] stood at 97.3%; in test [3], 106%. For the same molecule, the fluorescence slope in test [4] is -0.464 (inactive). Moreover, in test [5], the NADPH fluorescence slope was -5.3e-05 (inactive). Moreover, in test [6], the slope is 0.0106 (active).

With `CCSc1nnc(N2C(=O)CC(c3ccsc3)C3=C2CC(C)(C)CC3=O)s1` (stereo not drawn), in test [1], the cell count amounted to 558. The inhibition is 0% (inactive) in test [1], -46.6% (inactive) in test [3], 11.7% (inactive) in test [7] and 35.7% (inactive) in test [8]. The inhibition of aggregation in test [2] was 4.8% (inactive). For the same molecule, the nuclei count in test [2] was found to be 109%; in test [3], 115%. The fluorescence slope in test [4] is -0.55 (inactive). The NADPH fluorescence slope in test [5] is -4.6e-05 (inactive). The slope in test [6] is 0.00599 (inactive).

For the molecule `CCCC(=O)Nc1cc(-c2nnc(OC)c3ccccc23)ccc1N1CCOCC1`, the cell count in test [1] stood at 385. Also, the inhibition in test [1] was -9.8% (inactive); in test [3], -14.8% (inactive); in test [7], 22.9% (inactive); in test [8], 27.2% (inactive). The inhibition of aggregation in test [2] was -2% (inactive). Moreover, the nuclei count in test [2] stood at 105%; in test [3], 112%. For the same molecule, the fluorescence slope in test [4] was -0.522 (inactive). Also, the NADPH fluorescence slope in test [5] was -3.3e-06 (inactive). For the same molecule, the slope in test [6] is 0.00489 (inactive).

On to `O=C(CN1C(=O)c2ccccc2S1(=O)=O)Nc1ccc(S(=O)(=O)N2CCCCCC2)cc1`, for which, in test [1], the cell count worked out at 727. For the same molecule, the inhibition is -2.6% (inactive) in test [1], -91.2% (inactive) in test [3], 4.06% (inactive) in test [7] and 19.5% (inactive) in test [8]. In addition, the inhibition of aggregation in test [2] was -11.1% (inactive). The results for the nuclei count in test [2] and in test [3] were 99.9% and 107%, respectively. Also, the fluorescence slope in test [4] was -0.489 (inactive). Moreover, in test [5], the NADPH fluorescence slope is -5.4e-05 (inactive). In addition, the slope in test [6] is 0.00568 (inactive).

`O=C(N1CCN(c2ccccc2F)CC1)C12CC3CC(CC(C3)C1)C2`: in test [1], the cell count stood at 242. Also, the inhibition in test [1] is 3.4% (inactive); in test [3], 17.9% (inactive); in test [7], 7.35% (inactive); in test [8], 14.4% (inactive). Besides, the inhibition of aggregation in test [2] is -2.5% (inactive). Further, the nuclei count in test [2] stood at 99.4%; in test [3] it was 95%. Moreover, in test [4], the fluorescence slope was -0.387 (inactive). Besides, the NADPH fluorescence slope in test [5] was 2.5e-05 (inactive). The slope in test [6] was 0.00709 (inactive).

Regarding `Cc1ccc(C)c(N2CCN(Cc3nnnn3C3CCCCC3)CC2)c1`, the cell count in test [1] came out at 458. For the same molecule, the inhibition is -4.4% (inactive) in test [1], -49.3% (inactive) in test [3], 11.6% (inactive) in test [7] and 34.8% (inactive) in test [8]. Moreover, the inhibition of aggregation in test [2] was -7.6% (inactive). Also, the nuclei count is 123% in test [2] and 112% in test [3]. The fluorescence slope in test [4] is -0.626 (inactive). The NADPH fluorescence slope in test [5] was -2.5e-05 (inactive). The slope in test [6] was 0.00597 (inactive).

Consider `CCCCCC(=O)N(CN1C(=O)CCC1=O)c1ccccc1`, for which the cell count in test [1] stood at 806. Moreover, the inhibition was 5.4% (inactive) in test [1], 21.6% (inactive) in test [3], 9.92% (inactive) in test [7] and 13.3% (inactive) in test [8]. Also, in test [2], the inhibition of aggregation is -9.8% (inactive). For the same molecule, the nuclei count in test [2] came out at 100%; in test [3], 111%. Also, the fluorescence slope in test [4] is -0.283 (inactive). Besides, the NADPH fluorescence slope in test [5] is -4e-05 (inactive). Also, the slope in test [6] is 0.00618 (inactive).

For `Cc1ccc2c(c1)NC(=O)C(CC(=O)NCCCN1CCN(c3cc(Cl)ccc3C)CC1)O2` (stereo not drawn), the cell count in test [1] was found to be 640. For the same molecule, the inhibition in test [1] is 4.1% (inactive); in test [3], 8.8% (inactive); in test [7], -15.5% (inactive); in test [8], -8.91% (inactive). The inhibition of aggregation in test [2] is -19% (inactive). The nuclei count stood at 82.6% in test [2] and 123% in test [3]. In addition, the fluorescence slope in test [4] is -0.55 (inactive). For the same molecule, in test [5], the NADPH fluorescence slope was 3.4e-05 (inactive). For the same molecule, the slope in test [6] was 0.00483 (inactive).

For `CCOC(=O)CN1CC23C=CC(O2)C(C(=O)NCc2ccc(F)cc2)C3C1=O` (stereo not drawn), the cell count in test [1] came to 572. Besides, the inhibition is -2% (inactive) in test [1], -142% (inactive) in test [3], 14% (inactive) in test [7] and 27.7% (inactive) in test [8]. For the same molecule, the inhibition of aggregation in test [2] is 15.7% (inactive). Besides, the figures for the nuclei count in test [2] and in test [3] were 106% and 131%, respectively. Moreover, in test [4], the fluorescence slope was -0.589 (inactive). In test [5], the NADPH fluorescence slope is -1.1e-05 (inactive). For the same molecule, the slope in test [6] is 0.00638 (inactive).

`Cc1ccccc1-c1nc(CN2CCC(C(=O)N3CCC(C(N)=O)CC3)CC2)c(C)o1`: the cell count in test [1] worked out at 576. For the same molecule, the inhibition is 6.1% (inactive) in test [1], 7.6% (inactive) in test [3], 7.94% (inactive) in test [7] and 40.4% (inactive) in test [8]. For the same molecule, the inhibition of aggregation in test [2] was 1.2% (inactive). The figures for the nuclei count in test [2] and in test [3] were 87.6% and 87.8%, respectively. In addition, the fluorescence slope in test [4] was -0.548 (inactive). In addition, the NADPH fluorescence slope in test [5] was -3.8e-05 (inactive). For the same molecule, the slope in test [6] is 0.00557 (inactive).
